The full data set covers some 7,900 targets. This sample favours those with a hit. About 0.6% of all pairs of compound and target were hits.
Experiments:
Test in all cases: log2 fold change, soluble protein after heating vs DMSO (PISA); higher = thermal stabilisation; K562 cells, 10 uM, 30 min; active = over 0.2 and 3.5 SD of the protein, either way, in both replicates (recomputed)
[1] = compound: CC[C@@H]1C(=O)N(C)c2cnc(Nc3ccc(C(=O)NC4CCN(C)CC4)cc3OC)nc2N1C1CCCC1
In short: (§1)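 Quantification of soluble protein used TMTpro 16plex LC-MS/MS, with channel sums equalised. Samples were the supernatant after 21,000xg for 90 min of pooled aliquots from K562 cells (2×10^6 cells/mL) treated with 10 μM compound for 30 min, heated for 3 min over 48°C-58°C, and extracted in PBS with 0.5% NP-40 at 4°C. Values, from duplicates, describe thermal stability against control samples on a log2 fold-change scale.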

volasertib = compound: CC[C@@H]1C(=O)N(C)c2cnc(Nc3ccc(C(=O)N[C@H]4CC[C@H](N5CCN(CC6CC6)CC5)CC4)cc3OC)nc2N1C(C)C [volasertib]
In short: as §1

[2] = compound: CC[C@H](C)N1C=C(C2=C(C=C(C=C21)C3=CN=C(C=C3)N4CCNCC4)C(=O)NCC5=C(C=C(NC5=O)C)C)C
In short: as §1

epoxomicin = compound: CC[C@H](C)[C@@H](C(=O)N[C@@H]([C@@H](C)O)C(=O)N[C@@H](CC(C)C)C(=O)[C@]1(CO1)C)NC(=O)[C@H]([C@@H](C)CC)N(C)C(=O)C [epoxomicin]
In short: as §1

[3] = compound: CCn1c(C(=O)N(C2CC2)C2CC2)cc2c3c(ncn3C)c(Nc3cc(C)n(C)n3)nc21
In short: as §1

[4] = compound: CCn1cc(-c2ccnc3[nH]c(-c4cccc(CN(C)C)c4)cc23)c(-c2ccc(NC(=O)N(C)C)cc2)n1
In short: as §1

[5] = compound: CN(C)CC(=O)Nc1ccc2[nH]c(=O)c3ccccc3c2c1
In short: as §1

rosiglitazone = compound: CN(CCOC1=CC=C(C=C1)C[C@H]2C(=O)NC(=O)S2)C3=CC=CC=N3 (racemic) [rosiglitazone]
In short: as §1

[6] = compound: CN1C2=C(C3=C1C(=O)N(N=C3)CC4=CC(=CC=C4)N)SC(=C2)S(=O)C
In short: as §1

[7] = compound: CN1CCC(CNc2ccc3ncc(-c4cccc(OC(F)(F)F)c4)n3n2)CC1
In short: as §1

saracatinib = compound: CN1CCN(CCOc2cc(OC3CCOCC3)c3c(Nc4c(Cl)ccc5c4OCO5)ncnc3c2)CC1 [saracatinib]
In short: as §1

sotrastaurin = compound: CN1CCN(c2nc(C3=C(c4c[nH]c5ccccc45)C(=O)NC3=O)c3ccccc3n2)CC1 [sotrastaurin]
In short: as §1

alvocidib = compound: CN1CC[C@H](c2c(O)cc(O)c3c(=O)cc(-c4ccccc4Cl)oc23)[C@H](O)C1 [alvocidib]
In short: as §1

Tubastatin A = compound: CN1CCc2c(c3ccccc3n2Cc2ccc(C(=O)NO)cc2)C1 [Tubastatin A]
In short: as §1

[8] = compound: CNC(=O)C1=CC=CC=C1NC2=NC(=NC=C2Cl)NC3=C(C=C(C=C3)N4CCOCC4)OC
In short: as §1

defactinib = compound: CNC(=O)c1ccc(Nc2ncc(C(F)(F)F)c(NCc3nccnc3N(C)S(C)(=O)=O)n2)cc1 [defactinib]
In short: as §1

rucaparib = compound: CNCc1ccc(-c2[nH]c3cc(F)cc4c3c2CCNC4=O)cc1 [rucaparib]
In short: as §1

[9] = compound: CNc1nc(-c2ccc3c(N)n[nH]c3c2)cc(N2C[C@@H](C(=O)NC3CCCCC3)CC[C@H]2C)n1
In short: as §1

encorafenib = compound: COC(=O)N[C@@H](C)CNc1nccc(-c2cn(C(C)C)nc2-c2cc(Cl)cc(NS(C)(=O)=O)c2F)n1 [encorafenib]
In short: as §1

[10] = compound: COC(=O)[C@H](CCSC)NC(=O)C1=C(C=C(C=C1)NC[C@H](CS)N)C2=CC=CC=C2
In short: as §1

Measured: log2 fold change

NFATC2IP (UniProt Q8NCF5)
Sequence of UniProt Q8NCF5 (Q8NCF5 whole entry, looked up): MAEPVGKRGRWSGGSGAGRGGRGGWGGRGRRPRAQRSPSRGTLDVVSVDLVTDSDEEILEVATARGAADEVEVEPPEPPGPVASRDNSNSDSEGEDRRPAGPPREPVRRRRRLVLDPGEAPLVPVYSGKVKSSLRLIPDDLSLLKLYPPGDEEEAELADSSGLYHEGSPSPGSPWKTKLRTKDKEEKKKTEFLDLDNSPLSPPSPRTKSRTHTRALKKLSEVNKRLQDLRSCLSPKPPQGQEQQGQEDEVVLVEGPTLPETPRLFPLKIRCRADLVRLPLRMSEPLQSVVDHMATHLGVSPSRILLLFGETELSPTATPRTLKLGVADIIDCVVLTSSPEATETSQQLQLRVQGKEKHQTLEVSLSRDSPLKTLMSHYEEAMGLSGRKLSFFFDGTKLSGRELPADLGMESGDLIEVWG
inactive: [1] -0.09 | [2] 0.069 | epoxomicin -0.052 | [3] 0.022 | [4] 0.038 | [5] 0.048 | rosiglitazone 0.041 | [6] -0.008 | [7] -0.103 | saracatinib 0.065 | sotrastaurin -0.033 | alvocidib -0.107 | Tubastatin A 0.012 | [8] 0.067 | defactinib -0.122 | rucaparib 0 | [9] 0.005 | encorafenib 0.075 | [10] -0.017
active: volasertib -0.278

NIBAN1 (UniProt Q9BZQ8)
Sequence of UniProt Q9BZQ8 (Q9BZQ8 whole entry, looked up): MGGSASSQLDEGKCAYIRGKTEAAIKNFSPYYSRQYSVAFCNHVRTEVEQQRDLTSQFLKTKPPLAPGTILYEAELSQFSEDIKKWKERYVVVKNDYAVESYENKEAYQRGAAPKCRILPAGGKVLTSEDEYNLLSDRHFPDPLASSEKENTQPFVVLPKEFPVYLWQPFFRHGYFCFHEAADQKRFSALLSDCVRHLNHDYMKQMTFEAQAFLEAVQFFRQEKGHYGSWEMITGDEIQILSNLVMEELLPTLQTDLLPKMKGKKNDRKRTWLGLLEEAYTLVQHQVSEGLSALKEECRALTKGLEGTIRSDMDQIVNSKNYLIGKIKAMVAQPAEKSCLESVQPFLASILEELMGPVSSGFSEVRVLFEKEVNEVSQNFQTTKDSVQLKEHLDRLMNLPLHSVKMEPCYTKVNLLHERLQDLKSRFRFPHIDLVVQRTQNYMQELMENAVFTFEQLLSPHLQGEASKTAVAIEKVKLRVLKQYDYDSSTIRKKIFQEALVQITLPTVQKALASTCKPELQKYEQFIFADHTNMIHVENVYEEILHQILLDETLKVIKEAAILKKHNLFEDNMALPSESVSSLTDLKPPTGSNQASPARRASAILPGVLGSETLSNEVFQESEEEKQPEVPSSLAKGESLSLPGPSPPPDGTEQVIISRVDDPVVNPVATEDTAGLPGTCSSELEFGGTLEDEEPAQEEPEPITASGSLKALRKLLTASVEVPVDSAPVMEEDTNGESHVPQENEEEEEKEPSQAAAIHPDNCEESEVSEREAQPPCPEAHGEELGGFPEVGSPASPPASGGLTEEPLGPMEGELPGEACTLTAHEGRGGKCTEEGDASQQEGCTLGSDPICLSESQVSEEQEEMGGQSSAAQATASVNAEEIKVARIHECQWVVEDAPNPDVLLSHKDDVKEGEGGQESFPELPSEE
inactive: [1] -0.16 | [2] 0.073 | epoxomicin 0.066 | [3] -0.039 | [4] -0.085 | [5] 0.022 | rosiglitazone 0.055 | [6] 0.04 | [7] -0.208 | saracatinib -0.051 | sotrastaurin -0.086 | alvocidib -0.037 | Tubastatin A 0.004 | [8] -0.013 | defactinib -0.111 | rucaparib 0.08 | [9] 0.013 | encorafenib 0.144 | [10] -0.017
active: volasertib -0.428

MTMR14 (UniProt Q8NCE2)
Sequence of UniProt Q8NCE2 (Q8NCE2 whole entry, looked up): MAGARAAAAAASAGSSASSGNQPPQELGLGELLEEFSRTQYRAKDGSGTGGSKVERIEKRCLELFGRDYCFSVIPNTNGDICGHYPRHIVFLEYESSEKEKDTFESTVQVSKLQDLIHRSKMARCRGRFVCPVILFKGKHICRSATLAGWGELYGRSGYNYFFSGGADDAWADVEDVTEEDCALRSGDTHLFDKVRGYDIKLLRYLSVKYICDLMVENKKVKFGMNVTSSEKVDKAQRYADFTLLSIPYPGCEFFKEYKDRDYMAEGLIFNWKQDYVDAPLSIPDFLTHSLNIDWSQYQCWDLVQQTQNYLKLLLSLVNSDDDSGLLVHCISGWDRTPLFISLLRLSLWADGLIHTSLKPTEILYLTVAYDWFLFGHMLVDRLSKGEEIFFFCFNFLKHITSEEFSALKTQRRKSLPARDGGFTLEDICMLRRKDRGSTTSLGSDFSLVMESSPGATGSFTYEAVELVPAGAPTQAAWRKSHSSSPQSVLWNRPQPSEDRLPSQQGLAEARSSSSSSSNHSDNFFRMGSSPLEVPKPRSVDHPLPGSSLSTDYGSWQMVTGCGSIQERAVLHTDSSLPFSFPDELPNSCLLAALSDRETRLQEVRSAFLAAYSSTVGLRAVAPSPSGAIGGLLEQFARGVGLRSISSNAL
active: volasertib -0.622
inactive: [1] -0.194 | [2] 0.037 | epoxomicin 0.019 | [3] 0.009 | [4] -0.056 | [5] 0.001 | rosiglitazone 0.026 | [6] 0.022 | [7] -0.039 | saracatinib -0.037 | sotrastaurin -0.042 | alvocidib -0.059 | Tubastatin A 0 | [8] 0.008 | defactinib -0.058 | rucaparib -0.017 | [9] -0.064 | encorafenib -0.026 | [10] 0.038

NMT1 (UniProt P30419)
inactive: [1] 0.028 | volasertib -0.21 | [2] 0.036 | epoxomicin 0.014 | [3] 0.016 | [4] -0.028 | [5] -0.022 | rosiglitazone -0.073 | [6] 0.007 | [7] -0.097 | saracatinib -0.046 | sotrastaurin 0.019 | alvocidib 0.001 | Tubastatin A -0.029 | [8] -0.003 | defactinib 0.015 | rucaparib -0.009 | [9] 0.013 | encorafenib -0.002 | [10] 0.024

MYL12B (UniProt O14950)
Sequence of UniProt O14950 (O14950 whole entry, looked up): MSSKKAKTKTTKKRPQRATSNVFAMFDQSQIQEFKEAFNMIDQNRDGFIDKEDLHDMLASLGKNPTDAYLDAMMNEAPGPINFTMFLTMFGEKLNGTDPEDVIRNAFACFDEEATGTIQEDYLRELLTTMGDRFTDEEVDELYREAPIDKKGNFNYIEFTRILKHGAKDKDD
inactive: [1] -0.053 | volasertib -0.085 | [2] 0.06 | epoxomicin 0.052 | [3] -0.06 | [4] -0.064 | [5] 0.031 | rosiglitazone -0.025 | [6] -0.078 | [7] 0.01 | saracatinib 0.057 | sotrastaurin -0.012 | alvocidib -0.14 | Tubastatin A 0.019 | [8] 0.007 | defactinib -0.036 | rucaparib 0.009 | [9] -0.041 | encorafenib -0.012 | [10] -0.018

NFATC3 (UniProt Q12968)
inactive: [1] 0.038 | volasertib -0.331 | [2] 0.073 | epoxomicin -0.046 | [3] 0.065 | [4] -0.038 | [5] 0.049 | rosiglitazone 0.068 | [6] 0.036 | [7] 0.039 | saracatinib -0.003 | alvocidib -0.148 | Tubastatin A 0.058 | [8] -0.103 | defactinib -0.208 | rucaparib 0.281 | encorafenib -0.166 | [10] -0.051
active: sotrastaurin -0.451 | [9] -0.539

NASP (UniProt P49321)
Sequence of UniProt P49321 (P49321 whole entry, looked up): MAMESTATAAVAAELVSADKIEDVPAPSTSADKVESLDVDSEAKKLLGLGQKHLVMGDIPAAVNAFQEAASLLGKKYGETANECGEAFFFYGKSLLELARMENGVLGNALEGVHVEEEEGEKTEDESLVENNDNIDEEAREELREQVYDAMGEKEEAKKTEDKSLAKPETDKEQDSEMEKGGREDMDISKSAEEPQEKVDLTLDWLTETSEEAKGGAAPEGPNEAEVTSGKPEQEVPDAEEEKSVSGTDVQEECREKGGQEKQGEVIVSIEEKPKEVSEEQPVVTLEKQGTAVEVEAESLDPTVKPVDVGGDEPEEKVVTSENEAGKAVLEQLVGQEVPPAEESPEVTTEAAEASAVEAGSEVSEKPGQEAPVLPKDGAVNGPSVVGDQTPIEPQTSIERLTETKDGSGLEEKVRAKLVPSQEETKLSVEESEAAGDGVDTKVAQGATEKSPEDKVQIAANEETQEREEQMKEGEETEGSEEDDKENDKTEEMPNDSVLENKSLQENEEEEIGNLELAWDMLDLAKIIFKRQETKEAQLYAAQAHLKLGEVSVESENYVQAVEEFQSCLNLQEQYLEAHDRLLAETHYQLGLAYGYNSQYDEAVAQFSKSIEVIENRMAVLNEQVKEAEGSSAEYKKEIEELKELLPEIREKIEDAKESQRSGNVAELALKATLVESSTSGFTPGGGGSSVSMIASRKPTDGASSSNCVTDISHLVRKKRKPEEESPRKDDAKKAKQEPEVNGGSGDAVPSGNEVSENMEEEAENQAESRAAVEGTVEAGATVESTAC
inactive: [1] -0.118 | [2] 0.049 | epoxomicin 0.046 | [3] 0.035 | [4] -0.03 | [5] 0.004 | rosiglitazone 0.029 | [6] -0.061 | [7] -0.051 | saracatinib 0 | sotrastaurin -0.045 | alvocidib -0.08 | Tubastatin A 0.012 | [8] 0.073 | defactinib -0.085 | rucaparib -0.11 | [9] -0.041 | encorafenib 0.001 | [10] -0.004
active: volasertib -0.277

MRPS15 (UniProt P82914)
inactive: [1] -0.021 | volasertib -0.048 | [2] 0.163 | epoxomicin -0.007 | [3] -0.084 | [4] -0.115 | [5] -0.01 | rosiglitazone 0.032 | [6] 0.049 | [7] 0.042 | saracatinib -0.134 | sotrastaurin -0.079 | alvocidib -0.057 | Tubastatin A 0.039 | [8] -0.07 | defactinib 0.035 | rucaparib 0.084 | [9] 0.115 | encorafenib 0.039 | [10] -0.01

NMT2 (UniProt O60551)
Sequence of UniProt O60551 (O60551 whole entry, looked up): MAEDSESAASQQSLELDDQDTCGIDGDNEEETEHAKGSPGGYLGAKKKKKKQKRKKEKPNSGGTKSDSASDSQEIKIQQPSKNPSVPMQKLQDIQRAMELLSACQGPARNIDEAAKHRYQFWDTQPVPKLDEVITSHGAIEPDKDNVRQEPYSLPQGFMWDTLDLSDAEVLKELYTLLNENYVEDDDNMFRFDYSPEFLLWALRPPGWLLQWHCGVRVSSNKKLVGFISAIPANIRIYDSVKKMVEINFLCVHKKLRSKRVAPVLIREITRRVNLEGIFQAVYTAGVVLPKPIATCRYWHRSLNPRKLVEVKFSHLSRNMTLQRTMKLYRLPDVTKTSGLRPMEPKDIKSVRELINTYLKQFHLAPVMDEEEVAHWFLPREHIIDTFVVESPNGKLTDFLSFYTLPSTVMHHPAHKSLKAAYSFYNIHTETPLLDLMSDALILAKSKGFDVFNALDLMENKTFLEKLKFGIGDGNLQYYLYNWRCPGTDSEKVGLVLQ
inactive: [1] 0.013 | volasertib -0.177 | [2] 0.039 | epoxomicin 0.01 | [3] -0.001 | [4] -0.098 | [5] -0.013 | rosiglitazone -0.056 | [6] 0.002 | [7] -0.208 | saracatinib -0.031 | sotrastaurin 0.007 | alvocidib -0.021 | Tubastatin A 0.008 | [8] 0.146 | defactinib -0.016 | rucaparib -0.04 | [9] -0.027 | encorafenib 0.02 | [10] 0.023

PAFAH1B2 (UniProt P68402)
Sequence of UniProt P68402 (P68402 whole entry, looked up): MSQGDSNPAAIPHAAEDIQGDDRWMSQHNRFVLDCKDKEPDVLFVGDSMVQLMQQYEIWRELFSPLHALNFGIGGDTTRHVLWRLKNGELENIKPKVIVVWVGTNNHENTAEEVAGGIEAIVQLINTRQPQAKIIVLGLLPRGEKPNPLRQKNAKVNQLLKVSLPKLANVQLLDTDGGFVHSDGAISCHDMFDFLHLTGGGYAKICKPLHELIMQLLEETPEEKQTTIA
inactive: [1] 0.002 | volasertib 0.064 | [2] 0.036 | epoxomicin 0.102 | [3] 0.018 | [4] -0.087 | [5] -0.009 | rosiglitazone 0 | [6] -0.037 | [7] -0.016 | saracatinib -0.016 | sotrastaurin 0.097 | alvocidib 0.031 | Tubastatin A -0.058 | [8] -0.029 | defactinib 0.022 | rucaparib 0.037 | [9] 0.078 | encorafenib -0.006 | [10] -0.026

MXRA7 (UniProt P84157)
Sequence of UniProt P84157 (P84157 whole entry, looked up): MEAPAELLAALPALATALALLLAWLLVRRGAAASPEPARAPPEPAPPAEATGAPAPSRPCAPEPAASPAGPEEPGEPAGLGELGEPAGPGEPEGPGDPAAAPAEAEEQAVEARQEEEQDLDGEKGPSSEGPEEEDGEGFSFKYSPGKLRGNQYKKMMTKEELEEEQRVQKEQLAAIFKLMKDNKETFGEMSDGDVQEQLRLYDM
inactive: [1] 0.04 | volasertib 0.08 | [2] -0.11 | epoxomicin -0.034 | [3] 0.038 | [4] -0.042 | [5] 0.124 | rosiglitazone 0.037 | [6] -0.114 | [7] 0.113 | saracatinib 0.127 | sotrastaurin 0.027 | alvocidib 0.048 | Tubastatin A -0.02 | [8] 0.007 | defactinib -0.104 | rucaparib -0.093 | [9] -0.033 | encorafenib 0.008 | [10] -0.025

MRPS5 (UniProt P82675)
inactive: [1] 0.005 | volasertib -0.066 | [2] 0.181 | epoxomicin 0.077 | [3] -0.048 | [4] -0.05 | [5] -0.037 | rosiglitazone -0.005 | [6] 0.032 | [7] 0.102 | saracatinib -0.094 | sotrastaurin -0.124 | alvocidib -0.042 | Tubastatin A -0.009 | [8] -0.024 | defactinib 0.068 | rucaparib 0.129 | [9] 0.161 | encorafenib 0.072 | [10] -0.068

MRPS25 (UniProt P82663)
inactive: [1] 0.031 | volasertib -0.057 | [2] 0.145 | epoxomicin -0.126 | [3] -0.091 | [4] -0.295 | [5] -0.056 | rosiglitazone -0.042 | [6] 0.074 | [7] 0.036 | saracatinib -0.097 | sotrastaurin -0.059 | alvocidib -0.039 | Tubastatin A 0.084 | [8] -0.021 | defactinib -0.072 | rucaparib 0.129 | [9] 0.233 | encorafenib -0.016 | [10] -0.017

NR2C2AP isoform 2 (UniProt Q86WQ0)
Sequence of UniProt Q86WQ0 (Q86WQ0 whole entry, looked up): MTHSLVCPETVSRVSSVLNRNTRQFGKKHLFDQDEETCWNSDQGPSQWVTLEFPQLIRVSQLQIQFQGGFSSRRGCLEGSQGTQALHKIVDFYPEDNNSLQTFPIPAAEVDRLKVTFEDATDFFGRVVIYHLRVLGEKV
inactive: [1] -0.108 | volasertib -0.061 | [2] -0.018 | epoxomicin 0.023 | [3] -0.055 | [4] 0.018 | [5] 0 | rosiglitazone 0.039 | [6] -0.223 | [7] -0.152 | saracatinib 0.086 | sotrastaurin 0.018 | alvocidib -0.089 | Tubastatin A 0.099 | [8] 0.027 | defactinib -0.106 | rucaparib -0.031 | [9] 0.073 | encorafenib -0.048 | [10] -0.115

OGFR (UniProt Q9NZT2)
Sequence of UniProt Q9NZT2 (Q9NZT2 whole entry, looked up): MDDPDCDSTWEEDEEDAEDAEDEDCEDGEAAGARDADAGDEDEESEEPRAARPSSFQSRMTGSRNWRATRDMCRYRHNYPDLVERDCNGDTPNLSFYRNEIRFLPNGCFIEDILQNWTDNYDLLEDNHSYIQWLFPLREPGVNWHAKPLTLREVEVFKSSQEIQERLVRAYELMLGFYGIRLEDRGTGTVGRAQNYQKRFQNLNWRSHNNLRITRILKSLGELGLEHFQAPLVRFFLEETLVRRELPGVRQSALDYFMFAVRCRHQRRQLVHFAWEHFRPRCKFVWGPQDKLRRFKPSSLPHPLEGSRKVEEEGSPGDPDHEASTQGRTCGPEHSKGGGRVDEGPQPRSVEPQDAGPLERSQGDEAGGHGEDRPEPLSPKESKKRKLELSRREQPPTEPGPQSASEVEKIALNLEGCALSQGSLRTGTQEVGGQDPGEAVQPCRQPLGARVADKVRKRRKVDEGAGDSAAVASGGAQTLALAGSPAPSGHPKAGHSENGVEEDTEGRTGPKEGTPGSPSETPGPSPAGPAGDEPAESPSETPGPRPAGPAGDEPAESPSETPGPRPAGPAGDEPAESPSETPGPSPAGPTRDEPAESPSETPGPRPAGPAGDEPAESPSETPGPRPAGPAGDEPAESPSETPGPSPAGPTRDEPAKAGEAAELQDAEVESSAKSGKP
inactive: [1] 0.026 | volasertib -0.103 | [2] 0.167 | epoxomicin -0.076 | [3] 0.018 | [4] -0.041 | [5] 0.142 | rosiglitazone 0.007 | [6] -0.027 | [7] -0.134 | saracatinib -0.044 | sotrastaurin -0.146 | alvocidib -0.04 | Tubastatin A 0.089 | [8] -0.028 | defactinib -0.094 | rucaparib 0.132 | [9] 0.009 | encorafenib 0.031 | [10] -0.154

NPEPPS (UniProt P55786)
inactive: [1] -0.005 | volasertib -0.023 | [2] 0.079 | epoxomicin -0.022 | [3] 0.082 | [4] -0.102 | [5] 0.007 | rosiglitazone 0.046 | [6] -0.098 | [7] -0.141 | saracatinib -0.013 | sotrastaurin 0.108 | alvocidib -0.077 | Tubastatin A 0.012 | [8] -0.082 | defactinib -0.004 | rucaparib 0.013 | [9] 0.075 | encorafenib -0.032
active: [10] 0.231
